According to PubChem BioAssay (NCI):
This is part of a sample that, as a whole, favours compounds with a hit. Of some 83,000 tested, about 20% had one in any assay.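 Step 1: grow cells in 96-well plates. Step 2: add test compound at a single concentration. Step 3: incubate 48 h. Step 4: record percent growth.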 The source made the active and inactive calls. Rule for the calls: active = growth percent below 10; inactive = the rest.

Assays:
Experiment in all cases: NCI-60 one-dose screen, 48 h (100 = growth as untreated, 0 = no growth, -100 = all killed)
NCI-H23 lung = conditions: 10 µM unless noted
NCI-H322M lung = conditions: 10 µM unless noted
HOP-62 NSCLC = conditions: 10 µM unless noted
NCI-H460 lung = conditions: 10 µM unless noted
HOP-92 NSCLC = conditions: 10 µM unless noted
A549/ATCC NSCLC = conditions: 10 µM unless noted
786-0 renal = conditions: 10 µM unless noted
COLO 205 colon = conditions: 10 µM unless noted
NCI-H522 lung = conditions: 10 µM

Measured: growth

COCCOC1=C(Cl)C(=O)c2ccccc2C1=O
active: HOP-92 NSCLC -17.3%
inactive: NCI-H23 lung 29% | NCI-H322M lung 95.6% | HOP-62 NSCLC 45.5% | NCI-H460 lung 14.3% | A549/ATCC NSCLC 21.6% | 786-0 renal 81.8% | COLO 205 colon 35.4%

O=c1[nH]c(-c2ccncc2)nc2sc3c(c12)CCCCCC3
active: HOP-92 NSCLC -25.1%
inactive: NCI-H23 lung 88.5% | NCI-H322M lung 59.4% | HOP-62 NSCLC 52.2% | NCI-H460 lung 30.4% | 786-0 renal 80.4% | COLO 205 colon 106%

Nc1nc(-c2ccnc(Cl)c2)nn1-c1nc2ccccc2s1
inactive: NCI-H23 lung 101% | NCI-H322M lung 100% | HOP-62 NSCLC 99.5% | NCI-H460 lung 107% | HOP-92 NSCLC 103% | A549/ATCC NSCLC 103% | 786-0 renal 109% | COLO 205 colon 116%

CC(C)(C)[Si](C)(C)OC1[C@@H](COC(=O)NC(=O)CCl)O[C@@H](n2cnc3c(N)ncnc32)[C@H]1O[Si](C)(C)C(C)(C)C (some centres undefined)
inactive: NCI-H322M lung 113% | HOP-62 NSCLC 81.9% | NCI-H460 lung 64.6% | HOP-92 NSCLC 12.7% | A549/ATCC NSCLC 62.6% | COLO 205 colon 27.5%
active: NCI-H23 lung -45% | 786-0 renal 4.11%

COc1ccc(-n2c(SCc3cc(OC)c(OC)c(OC)c3)nc3ccc(C)cc3c2=O)c(OC)c1
active: NCI-H460 lung 4.59% | COLO 205 colon -4.21%
inactive: NCI-H23 lung 17.8% | NCI-H322M lung 28% | HOP-62 NSCLC 47.4% | HOP-92 NSCLC 22.7% | 786-0 renal 29.6%

O=C1C(N2CCOCC2)=Cc2cccc3cccc1c23
inactive: NCI-H23 lung 100% | NCI-H322M lung 111% | HOP-62 NSCLC 89% | NCI-H460 lung 93.2% | NCI-H522 lung 89.4% | A549/ATCC NSCLC 88.5% | 786-0 renal 103% | COLO 205 colon 93.7%

COc1cc(-c2nc(SC(C)C)nc(Nc3ccccc3C)c2C#N)cc(OC)c1OC
inactive: NCI-H23 lung 105% | NCI-H322M lung 106% | HOP-62 NSCLC 104% | NCI-H460 lung 107% | HOP-92 NSCLC 110% | A549/ATCC NSCLC 101% | 786-0 renal 108% | COLO 205 colon 117%

COc1cccc(C2CC(=O)Nc3cc4c(cc32)CCC4)c1OC (centres undefined)
inactive: NCI-H23 lung 59% | NCI-H322M lung 68% | HOP-62 NSCLC 60.5% | NCI-H460 lung 61.8% | NCI-H522 lung 60.9% | A549/ATCC NSCLC 47.8% | 786-0 renal 79.6% | COLO 205 colon 50%

CC(=O)c1cc(C)c(OC(=O)c2ccccc2)c(C)c1
inactive: NCI-H23 lung 89.8% | NCI-H322M lung 119% | HOP-62 NSCLC 96.8% | NCI-H460 lung 106% | HOP-92 NSCLC 96.1% | 786-0 renal 100% | COLO 205 colon 93.9%

O=C1OCC2=C1C(c1ccc3c(c1)OCO3)CC(=O)N2c1cccc(Cl)c1 (centres undefined)
inactive: NCI-H23 lung 90.2% | NCI-H322M lung 94.1% | HOP-62 NSCLC 103% | NCI-H460 lung 108% | NCI-H522 lung 92.9% | A549/ATCC NSCLC 94.6% | 786-0 renal 110% | COLO 205 colon 105%

CCN1CCN(C(=S)SCC(=O)Nc2nc3ccc(OC)cc3s2)CC1
inactive: NCI-H23 lung 100% | NCI-H322M lung 92.3% | HOP-62 NSCLC 97.2% | NCI-H460 lung 113% | HOP-92 NSCLC 83.8% | A549/ATCC NSCLC 99.5% | 786-0 renal 107% | COLO 205 colon 112%

Cc1ccc2nc(NC(=O)CSC(=S)N3CCN(C)CC3)sc2c1
inactive: NCI-H23 lung 92.4% | NCI-H322M lung 106% | HOP-62 NSCLC 106% | NCI-H460 lung 106% | HOP-92 NSCLC 94.5% | 786-0 renal 108% | COLO 205 colon 105%

COc1cc(/C=C/C(=O)C(=Cc2ccc(F)c(F)c2)C(=O)/C=C/c2ccc(O)c(OC)c2)ccc1O
inactive: NCI-H322M lung 59.4% | HOP-62 NSCLC 22.1% | A549/ATCC NSCLC 44.2% | 786-0 renal 40.8% | COLO 205 colon 58.1%
active: NCI-H23 lung -24.6% | NCI-H460 lung 1.97% | NCI-H522 lung -48.3%

O=C1/C(=C/c2ccc(Oc3ccccc3)cc2)N=C(c2ccccc2)N1CCc1cccs1
inactive: NCI-H23 lung 87.1% | NCI-H322M lung 93.6% | HOP-62 NSCLC 104% | NCI-H460 lung 70.1% | NCI-H522 lung 46.8% | A549/ATCC NSCLC 91.3% | 786-0 renal 84.5% | COLO 205 colon 107%

CCCOC(=O)c1ccc2c(c1)[N+](=O)C(C(=O)c1ccccc1)=C(C(F)(F)F)[N+]2=O
active: NCI-H23 lung -75.6% | NCI-H322M lung -91.7% | HOP-62 NSCLC -96.5% | NCI-H460 lung -69.9% | NCI-H522 lung -92.6% | A549/ATCC NSCLC -88.1% | 786-0 renal -81.2% | COLO 205 colon -92.3%

Cc1ccc(N=c2nc3sc4c(C)ccc(C)c4n3c(N)c2C#N)cc1
inactive: NCI-H23 lung 90.2% | NCI-H322M lung 113% | HOP-62 NSCLC 101% | NCI-H460 lung 105% | HOP-92 NSCLC 76.6% | A549/ATCC NSCLC 100% | 786-0 renal 101% | COLO 205 colon 108%

COc1cc(/C=C2\C(=O)Nc3ccccc32)cc(OC)c1O
inactive: NCI-H23 lung 66.4% | NCI-H322M lung 96% | HOP-62 NSCLC 64.4% | NCI-H460 lung 40.1% | A549/ATCC NSCLC 67.9% | 786-0 renal 83.2% | COLO 205 colon 112%
active: NCI-H522 lung 8.78%

COc1ccc(S(=O)(=O)ON=C2C=C(C)C(=O)C(C)=C2)cc1
inactive: NCI-H23 lung 98.2% | NCI-H322M lung 103% | HOP-62 NSCLC 106% | NCI-H460 lung 106% | HOP-92 NSCLC 59.4% | A549/ATCC NSCLC 105% | 786-0 renal 93.1% | COLO 205 colon 89.2%

Nc1nc(N)c(C=Nc2ccc(Br)cc2)c(Nc2ccc(Br)cc2)n1
inactive: NCI-H23 lung 97.9% | NCI-H322M lung 72.9% | HOP-62 NSCLC 98.9% | NCI-H460 lung 95.9% | NCI-H522 lung 86.4% | A549/ATCC NSCLC 77.2% | 786-0 renal 92.9% | COLO 205 colon 117%

O=C1/C(=C/c2ccc(Cl)cc2)N=C(c2ccccc2)N1CCc1cccs1
inactive: NCI-H23 lung 61.4% | NCI-H322M lung 82.2% | HOP-62 NSCLC 108% | NCI-H460 lung 23.3% | NCI-H522 lung 23% | A549/ATCC NSCLC 30.6% | 786-0 renal 50.9% | COLO 205 colon 100%

Cc1c(C(=O)Nc2nc(-c3ccccc3)cs2)nnn1-c1ccccc1Br
inactive: NCI-H23 lung 28.7% [50 µM] | NCI-H322M lung 79.5% [50 µM] | HOP-62 NSCLC 94.7% [50 µM] | NCI-H460 lung 45.2% [50 µM] | HOP-92 NSCLC 57.4% [50 µM] | A549/ATCC NSCLC 30.9% [50 µM] | 786-0 renal 66.7% [50 µM] | COLO 205 colon 42.3% [50 µM]

CCN1CCN(c2ccc(Nc3ncc4ccc5ncn(C(C)C)c5c4n3)nc2)CC1
active: NCI-H23 lung -26.1% | NCI-H322M lung 1.51% | HOP-62 NSCLC -7.69% | NCI-H460 lung -30.3% | A549/ATCC NSCLC 9.87% | 786-0 renal 9.21% | COLO 205 colon -40.4%
inactive: HOP-92 NSCLC 13.9%

CCOC(=O)c1c(Cl)c2c(n1Cc1cc(OC)cc(OC)c1)-c1oncc1CCC2
inactive: NCI-H23 lung 44.1% | NCI-H322M lung 55.7% | HOP-62 NSCLC 39.7% | NCI-H460 lung 12.8% | NCI-H522 lung 28.9% | A549/ATCC NSCLC 28.1% | 786-0 renal 43%
active: COLO 205 colon -51.8%

Oc1ccccc1/C=N/Nc1nc2ccccc2s1
inactive: NCI-H23 lung 59.4% | NCI-H322M lung 63.1% | HOP-62 NSCLC 49.2% | NCI-H460 lung 15.7% | HOP-92 NSCLC 44.5% | A549/ATCC NSCLC 45% | 786-0 renal 73.4% | COLO 205 colon 38%

O=C1CN2CCC1C/C2=C\c1ccnc2c(Cl)cccc12 (centres undefined)
inactive: NCI-H23 lung 92.2% | NCI-H322M lung 102% | HOP-62 NSCLC 82% | NCI-H460 lung 116% | NCI-H522 lung 88.9% | A549/ATCC NSCLC 107% | 786-0 renal 103% | COLO 205 colon 98%

Cc1cc(=O)c2c(C)ccc(C)c2[nH]1
inactive: NCI-H23 lung 100% | NCI-H322M lung 109% | HOP-62 NSCLC 104% | NCI-H460 lung 111% | NCI-H522 lung 96.2% | A549/ATCC NSCLC 93.1% | 786-0 renal 96.4% | COLO 205 colon 125%

COc1ccc(Sc2ccc3[nH]c(=O)nc(N)c3c2)cc1
inactive: NCI-H23 lung 101% | NCI-H322M lung 96.4% | HOP-62 NSCLC 108% | NCI-H460 lung 106% | NCI-H522 lung 100% | A549/ATCC NSCLC 80.3% | 786-0 renal 104% | COLO 205 colon 106%

O=[N+]([O-])c1cc2c(cc1Br)-c1ccccc1C2
inactive: NCI-H23 lung 84.7% | NCI-H322M lung 115% | HOP-62 NSCLC 81.4% | NCI-H460 lung 102% | NCI-H522 lung 77.6% | A549/ATCC NSCLC 90.9% | 786-0 renal 88.4% | COLO 205 colon 84.6%

COc1cc(-c2nc(SC(C)C)nc(Nc3cccc(C)c3)c2C#N)cc(OC)c1OC
inactive: NCI-H23 lung 103% | NCI-H322M lung 107% | HOP-62 NSCLC 103% | NCI-H460 lung 108% | HOP-92 NSCLC 106% | A549/ATCC NSCLC 91% | 786-0 renal 109% | COLO 205 colon 109%

COc1ccc(OC)c(C2C(C#N)=C(N)Oc3cc(O)ccc32)c1 (centres undefined)
inactive: NCI-H23 lung 88% | NCI-H322M lung 102% | HOP-62 NSCLC 97.4% | NCI-H460 lung 108% | NCI-H522 lung 80.3% | A549/ATCC NSCLC 97.1% | 786-0 renal 96.7% | COLO 205 colon 101%

COc1cc(CNCCCN2C(=O)c3ccc4c5c(ccc(c35)C2=O)C(=O)N(CCCNCc2cc(OC)c(OC)c(OC)c2)C4=O)cc(OC)c1OC
active: NCI-H23 lung -74.8% | NCI-H322M lung -24.2% | HOP-62 NSCLC -81.4% | NCI-H460 lung -75% | NCI-H522 lung -80.7% | A549/ATCC NSCLC -84.8% | 786-0 renal -30% | COLO 205 colon -92.6%

Clc1cccc(Cl)c1Nc1ccc2nnc(-c3ccncc3)n2n1
inactive: NCI-H23 lung 95.8% | NCI-H322M lung 88.5% | HOP-62 NSCLC 103% | NCI-H460 lung 106% | A549/ATCC NSCLC 104% | 786-0 renal 104% | COLO 205 colon 110%
active: NCI-H522 lung -74.4%

c1ccc2cc(Cn3c(-c4ccc5ccccc5c4)[n+](Cc4ccc5ccccc5c4)c4ccccc43)ccc2c1
active: NCI-H23 lung -56.2% | NCI-H322M lung -7.14% | HOP-62 NSCLC -66.8% | NCI-H460 lung -81.7% | HOP-92 NSCLC -60.3% | 786-0 renal -95.1% | COLO 205 colon -69.5%
